The chains are these.
T1: UNK ZnF1-6 (called full-length) (human, UniProt Q9C0B0 30-357)
T1 sequence: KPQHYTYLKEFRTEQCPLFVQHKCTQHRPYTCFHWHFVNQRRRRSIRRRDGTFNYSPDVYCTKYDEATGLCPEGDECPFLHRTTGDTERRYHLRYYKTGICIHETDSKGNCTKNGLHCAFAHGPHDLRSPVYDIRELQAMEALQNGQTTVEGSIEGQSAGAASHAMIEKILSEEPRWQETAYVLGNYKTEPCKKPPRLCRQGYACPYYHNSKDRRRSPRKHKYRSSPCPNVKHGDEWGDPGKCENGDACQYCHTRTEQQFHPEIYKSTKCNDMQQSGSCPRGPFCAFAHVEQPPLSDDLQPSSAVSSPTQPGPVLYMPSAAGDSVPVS

B1: chr20:32237940:32238012:+|3pUTR|ENSG00000101346|msi1_unk|total|mutant (ssRNA)
RNA: GGGAGUUCUACAGUCCGACGAUCUUUCAAAGAUACAAAUAUUUACACCGUUUUAAUCAUGUAAUAUAUACAAUUUAAUGUCCCCGUGUUUUACUUAACCGUGUAUCAUGUUUUCCCUGUUGGUAUGCCGCCUGGAUAAAUGCUCAACAGAGGAUUGAGCAUCA
B2: chr4:152882748:152882856:+|CDS|ENSG00000164144|unk|FALSE|unique (ssRNA)
RNA: GGGAGUUCUACAGUCCGACGAUCCAGAAACUGCUGGCUAAAAAUGGAGAGACUCUUCUUGGGGCCAUUAAUUUUUUCAUUGCUAGUGUGAACACUUUGGUGAAUAAAACCAUUGAAGAUACAUUAAUGACUGUGAAACAGUAUCAACAGAGGAUUGAGCAUCA
B3: chrX:13662881:13662996:+|CDS|ENSG00000176896|unk|total|mutant (ssRNA)
RNA: GGGAGUUCUACAGUCCGACGAUCUCGAAUUCUCUGUCUUCCCAAGACGUUGCAAAACUCAGUGAAAUGAUUGUGCCUGAAAACCGAGCCAUUCAAUUGAAACCUAAGGAAGAGCAUUUUGGGGAUGGUGACCCUGAAUCCACUCAACAGAGGAUUGAGCAUCA
B4: chr10:116672031:116672132:-|3pUTR|ENSG00000165868|msi1|total|mutant (ssRNA)
RNA: GGGAGUUCUACAGUCCGACGAUCCCUUUCCUGCCUUGCAUUAAUGCUAUCUCCCUGUGUACUGUUUCUCUUAAAUGAGCAGACCGAAAUCUGCAGUGUUGGCAGACCGGUGAUGGAGAGGAUGAUAAUUUUAUCUUCUGGCCACAACAGAGGAUUGAGCAUCA
B5: chr2:121605696:121605828:-|CDS|ENSG00000074054|unk|FALSE|unique (ssRNA)
RNA: GGGAGUUCUACAGUCCGACGAUCGAUAGACUAUUUCUCAGACAAACAGAAGUCUGCUGACCUUGAGCAUGACCAGACCAUGUUAGAUAAACUUGUGGAUGGACUUGCUACCUCUUGGGUGAACUCUAGCAAUUACAAGGUAAGCAACAGAGGAUUGAGCAUCA
B6: chr17:64498535:64498649:-|3pUTR|ENSG00000108654|unk|FALSE|unique (ssRNA)
RNA: GGGAGUUCUACAGUCCGACGAUCUUAAACUGAGGCUUUAAUUGAUGUUAAUGCCUUAUGUCAAAUGUAAAGUUAGAAUUUGCUAGGGCUGGGAUAGGGAGUGAUAUUUCUAGGACUUAGACAUUGAAAACUAAUUCAGCCUGUCAACAGAGGAUUGAGCAUCA
B7: ENSG00000124766:be:win_2101|3pUTR|ENSG00000124766|bound_else_gene|NA|bound_elsewhere_windowed (ssRNA)
RNA: GGGAGUUCUACAGUCCGACGAUCUGCCCCCUCUGCAGCCGGAGGAGGAGAUGUUGAGGGGAGGAGGCCAGCCAGUGUGACCGGCGCUAGGAAAUGACCCGAGAACCCCGUUGGAAGCGCAGCAGCGGGAGCUAGGGGCGGGGGCAACAGAGGAUUGAGCAUCA
B8: chr4:75812186:75812332:+|CDS|ENSG00000138768|unk|total|mutant (ssRNA)
RNA: GGGAGUUCUACAGUCCGACGAUCAGAGCAGCUGGAUUCAUCUAACCGUACCAUUGCCAUUUUACAAACUGAGAAAGACAAACCCGAGUUGGAAAUUACAGAUUCUAAAAAAGAACAAGAUGAUCUCUUGGUGCUCUUGGCCGACAACAGAGGAUUGAGCAUCA
B9: ENSG00000198589:be:win_7451|CDS|ENSG00000198589|bound_else_gene|NA|bound_elsewhere_windowed (ssRNA)
RNA: GGGAGUUCUACAGUCCGACGAUCUGAGUCCAUUGAUGUUCACAGACAAAGCCCAGCAGGAUGUUAUCAUGGUCCUCAAGUUUCCCUCCAACUCCCCUGUUACUCACGUGGCAGCCAACACCCAGCCUGGUUUGGCAACUCCCGCAACAGAGGAUUGAGCAUCA
B10: chr4:75597091:75597192:-|CDS|ENSG00000138769|unk|total|mutant (ssRNA)
RNA: GGGAGUUCUACAGUCCGACGAUCUAUAAACUAUUUAAAAUAAAAGGCUCAAAAAUUGAUGGAGAAAAAGCUGAAAAAGGCAACCGAGCUUCAAAUGCCAGCUGUCUCCAUGACAGCCGGACAAGCCACAACAAAACCGUGCCUCAACAGAGGAUUGAGCAUCA
B11: chr17:82078764:82078865:-|3pUTR|ENSG00000169710|msi1_unk|FALSE|overlapping (ssRNA)
RNA: GGGAGUUCUACAGUCCGACGAUCCCGUGGGGUCUGCGCUUGGUCUUUCUGUGCUUGGAUUUGCAUAUUUAUUGCAUUGCUGGUAGAGACCCCCAGGCCUGUCCACCCUGCCAAGACUCCUCAGGCAGCGUGUGGGUCCCGCACCAACAGAGGAUUGAGCAUCA
B12: ENSG00000136451:be:win_1451|CDS_3pUTR|ENSG00000136451|bound_else_gene|NA|bound_elsewhere_windowed (ssRNA)
RNA: GGGAGUUCUACAGUCCGACGAUCCUCCAAUGAAUCUACCCACACCUAUGACAUUAGCCGCCCCUCUCAAUAUAGCAAUGAGACCUGUAGAGAGCAUGCCUUUCUUGCCCCAAGCUUUGCCUACAUCACCGCCUUGGUAAACAGCAACAGAGGAUUGAGCAUCA
B13: chr5:173316791:173316892:-|3pUTR|ENSG00000113739|msi1|FALSE|unique (ssRNA)
RNA: GGGAGUUCUACAGUCCGACGAUCGGAAACCUUAUACCCAGAGGAAAAUACACACCUGGGGAGUACAUUUGACAAAUUUCCCUUAGGAUUUCGUUAUCUCACCUUGACCCUCAGCCAAGAUUGGUAAAGCUGCGUCCUGGCGAUCAACAGAGGAUUGAGCAUCA
B14: ENSG00000064393:stop:overlap|stop_codon|ENSG00000064393|stop_codon|NA|stop_codon (ssRNA)
RNA: GGGAGUUCUACAGUCCGACGAUCUCUCCCUGGAGAGUGGUUUUCCUGCUUUUCUGCUGCUAGAAAUGUUGCUGUAUGGGAGCUAGUACAAUAGAAAGUGCCCAGUGACUGCAGGCGACCCUUACCGAGGAUUUUAUUCAAGUACAACAGAGGAUUGAGCAUCA

Whole data set: some 5,800 sequences, median “enrichment r” near 0.68, cut for the highest 2% near 11. Not all results are given here.

The target of the assay is T1, UNK ZnF1-6 (called full-length). Kind of assay: nsRBNS (natural sequence RNA bind-n-seq); RBNS binding buffer (assumed for nsRBNS): 25 mM Tris pH 7.5, 150 mM KCl, 3 mM MgCl2, 0.01% Triton X-100, 500 ug/ml BSA, 20 U/ml SUPERase-In, 4 C; UNK is unkempt and MSI1 is Musashi-1; names of the RNAs are library labels; protein concentration not given here; high values mean tight binding.
B1 gave a binding signal of 0.548 enrichment R.
As for B2, the figure is 0.365 enrichment R.
The same measure for B3: 0.441 enrichment R; for B4: 0.548 enrichment R.
The same measure for B5: 0.726 enrichment R.
As for B6, the binding signal was 0.878 enrichment R.
As for B7, the figure is 1.41 enrichment R; as for B8, 0.434 enrichment R; as for B9, 0.743 enrichment R.
As for B10, the figure is 0.872 enrichment R; as for B11, 0.749 enrichment R; as for B12, 1.48 enrichment R.
As for B13, the figure is 0.601 enrichment R; as for B14, 0.569 enrichment R.

(Values after publication PMC12136788.)
